# Screens: PubChem, several laboratories
# Sa RN4220 lethal – growth inhibition of S. aureus RN4220, primary screen, OD600; 16 h; inhibition, % (concentration not given with the values); actives 0.33% (n = 330,000); AID 1259311, 2017; in the data active = inhibition above about 85%
# ugtP null kill – growth inhibition of ugtP-null S. aureus, primary screen, RN4220 ugtP deletion, OD600 | 16 h | growth inhibition, % (test concentration not listed) | actives 0.54% (n = 330,000); in the data active = growth inhibition above about 68%
# PfHsp40 rescue – rescue of yeast from PfHsp40 toxicity, primary screen, S. cerevisiae, ATP luminescence. AID 504582, 2011. actives 0.68% (n = 340,000). S. cerevisiae expressing PfHsp40, growth rescue. growth rescue, % at 12.5 µM; in the data active = growth rescue above about 28%, passing the limit was not always enough;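 note: yeast W303a lacking pdr1 and pdr3 grown in galactose medium; growth measured after three days at 30 °C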
# Mtb bLac sens – beta-lactam sensitization of Mtb H37Rv, H37Rv | M. tuberculosis H37Rv growth with meropenem, percent inhibition | inhibition, % at 25 µM | actives 0.27% (n = 330,000) | AID 434955, 2010; call rule not given here;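 note: growth measured after seven days incubation then overnight dye step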
# BH1578 lux ind – inducers of Vibrio cholerae quorum light production without autoinducers, primary screen, BH1578 luxS cqsA deficient, single point. V. cholerae BH1578 lux reporter, luminescence, 6 h. activation, % at 18.7 µM. actives 0.16% (n = 350,000); in the data active = activation mostly above about 9.7%, no sharp cut-off
# Numbers stand for hits; 0 = inactive; ? = inconclusive; - = no result given; + = active, no number; ! = a repeat was not active. Compounds with a hit are over-represented: about 1.2% of the library has one in this group of screens.
SMILES,Sa RN4220 lethal,ugtP null kill,PfHsp40 rescue,Mtb bLac sens,BH1578 lux ind
CCCCCCCC(=O)NNC(=O)Cc1ccccc1,0,0,0,0,0
COc1ccc(Nc2nc(-c3ccccc3)nc3ccccc23)cc1,0,95,0,0,0
CC(=O)Nc1ccc(Sc2ccc([N+](=O)[O-])o2)cc1,0,0,54.2,-,0
O=C1OCC(c2ccccc2)=C1c1ccc(S(=O)(=O)N2CCOCC2)s1,0,0,0,0,17
O=C(O)c1ccc(N/N=C/c2c(F)cccc2Cl)cc1,-,-,106,0,0
CC(C)C(=O)Nc1ncc(Cc2ccccc2Cl)s1,0,0,0,0,0
Cc1ccc(Cn2ncc(Cl)c(Cl)c2=O)cc1,0,0,0,0,0
COc1ccc(OC2C=CC(c3ccccc3)OC2COC(=O)CCC(C)=NOCC(O)COCc2ccco2)cc1 (stereo unspecified),0,0,-,-,-
CCOC(=O)NN=C(C)c1ccc(OC(F)F)cc1OC(F)F,0,0,-,-,-
COc1ccc(-c2csc3ncnc(N4CCN(S(=O)(=O)c5ccc(C(C)=O)cc5)CC4)c23)cc1,0,0,0,0,0
C[N+](C)(C)CCCCCC[N+](C)(C)C,0,0,0,0,0
Cc1cc2ncn(N=Cc3ccc(-c4ccccc4)o3)c2cc1C,0,0,-,-,-
CC(=O)/C=C(\C)Nc1ccccc1O,0,0,43,0,0
O=C(CNC(=O)c1ccccc1Br)N/N=C/c1cc(Br)ccc1O,-,-,0,0,0
C[C@@]12C(=O)Nc3ccc(F)cc3C(=O)N1[C@H]1c3cc(Cl)ccc3OC[C@@H]1[C@@H]2c1ccccc1,-,-,0,0,0
CC(=NNC(=O)c1ccc(NS(=O)(=O)c2cccs2)cc1)c1ccccn1,0,0,-,-,-
CCn1cc(C(=O)O)c(=O)c2cc(F)c(N3CCN(C(=S)NC(=O)c4cc(OC)cc(OC)c4)CC3)cc21,100,99,0,0,0
COc1ccc(O)c(/C=N/NC(=O)c2ccc(CSc3nc(C)cc(C)n3)cc2)c1,-,-,52,0,0
CN(Cc1cn(C)c2ccccc12)C(=S)Nc1cc(F)cc(F)c1,0,0,57,0,0
CCn1cc(C(=O)O)c(=O)c2cc(F)c(N3CCN(C(=S)NC(=O)c4ccccc4Cl)CC3)cc21,100,100,0,0,0
COc1ccc(N=C2SC(=Cc3ccc(C)s3)C(=O)N2CC(C)C)cc1,0,0,-,-,-
Cc1ccc(-c2csc(-c3c[nH]c4ccccc34)n2)c(C)c1,0,95,0,0,0
COC(=O)COc1ccc(C=NNC(=O)CN(c2ccccc2OC)S(=O)(=O)c2ccccc2)cc1,0,0,-,-,-
CC(C)(C)OC(=O)NCc1ccc(NC(=O)c2nc[nH]c2C(=O)NC(Cc2ccccc2)C(=O)OCc2ccccc2)cc1 (stereo unspecified),0,0,-,-,-
CCOc1ccc(NC(=S)NNc2ccnc3cc(Cl)ccc23)cc1,0,0,0,0,0
SMILES,Sa RN4220 lethal,ugtP null kill,PfHsp40 rescue,Mtb bLac sens,BH1578 lux ind
CC(=O)N1CCN(c2ccc(NC(=O)c3ccccc3)cc2)CC1,0,0,0,0,0
Oc1cc(-c2cccnc2)cc2cccnc12,100.2,100.1,0,0,0
COc1ccc(-c2oc(NC(=O)CSc3nncn3C)c(C#N)c2-c2ccc(OC)cc2)cc1,0,0,44,0,0
Cc1ccc(NC2(c3nnnn3-c3c(C)cccc3C)CCCCC2)cc1,0,0,66,0,0
O=[N+]([O-])c1ccccc1/C=N/Nc1nnc(-c2ccccc2)c(-c2ccccc2)n1,-,-,42,?,0
CC(=Cc1ccccc1)C(=O)NCc1ccco1,0,0,-,-,-
O=C(Cn1cc(C(=O)C(F)(F)F)c2ccccc21)N1CCOCC1,0,0,48,0,0
Cc1ccc(Nc2c([N+](=O)[O-])ccc3c2=NC2(CCCCC2)N=3)cc1,0,0,59,0,0
Cc1snc(S(=O)(=O)C(C#N)=NNc2ccccc2)c1C#N,0,0,-,-,-
c1ccc(Cn2ncc3ccccc32)cc1,0,0,0,0,0
COC(=O)C1=COC(O)C2C(CO)=CCC12 (stereo unspecified),0,0,-,-,-
Clc1cc2nc3ccccn3c2cc1Cl,0,0,152,0,0
Cc1ccc(/C=C2\C(=O)Nc3ccccc32)o1,0,100,0,0,0
CCSc1ccc(C2C3C(=O)N(CC)C(=O)C3[C@]3(C(=O)OC)CCCCN23)cc1OC (stereo partly specified),0,0,-,-,-
Oc1ccccc1N=Nc1ccccc1O,0,0,32,-,0
CCCCNc1nnc(SCC(=O)c2c(N)n(CCC)c(=O)[nH]c2=O)s1,0,0,0,0,0
Cc1ccccc1Cn1nnc(C(=O)Nc2ccc3c(c2)OCCO3)c1N,0,0,106,0,0
CCCCCCCCCCOC(=O)Cn1c(COc2ccc(OC)cc2)[n+](C)c2ccccc21,-,-,383!,0,0
CC(C)(C)c1ccc(OCc2ccc(C(=O)Nc3cccnc3)o2)cc1,0,0,37,0,0
NC(=O)CCC1NC(=O)C2CCCN2C(=O)c2cc([N+](=O)[O-])cc(I)c2NCCCC(C(=O)NC(CC(=O)O)C(N)=O)NC1=O (stereo unspecified),0,0,-,-,-
O=C1c2ccccc2C2(c3ccccc3)N1CCN2C(=O)C(Cl)(Cl)Cl (stereo unspecified),0,0,122,0,0
O=C(CCN1C(=O)c2cccc3cccc(c23)C1=O)N1CCOCC1,0,0,0,0,0
CCOc1ccc(NC(=O)Cn2sc3nc(C)cc(C)c3c2=O)cc1,0,0,74,0,0
CC(Oc1ccccc1)C(=O)NC1C(=O)N2C1SC(C)(C)C2C(=O)O (stereo unspecified),100.3,100.3,0,0,0
Cc1ccc(-c2cc(-c3ccc(F)cc3)n[nH]2)c(O)c1,0,0,180,0,0
SMILES,Sa RN4220 lethal,ugtP null kill,PfHsp40 rescue,Mtb bLac sens,BH1578 lux ind
COc1cccc(Nc2nc(-c3cccs3)nc3ccccc23)c1,0,0,279,0,0
CC(=O)OCC1=C(C(=O)O)N2C(=O)C(NC(=O)c3ccc(COc4ccc(Cl)cc4)o3)C2SC1 (stereo unspecified),99,100,0,0,0
CC1(C)SC2C(NC(=O)COc3ccccc3)C(=O)N2C1C(=O)OCc1ccccc1 (stereo unspecified),100,100,-,-,-
COc1ccccc1C(=O)NC(=O)COC(=O)CNC(=O)c1ccc(Cl)cc1Cl,0,0,0,0,0
CCc1cc(=O)oc2cc(OC(C)C(=O)NCCCn3ccnc3)ccc12 (stereo unspecified),0,0,0,0,0
S=C(NNc1ccnc2cc(Cl)ccc12)Nc1ccc(Cl)cc1Cl,90,0,0,0,0
C=CCOc1cccc(C2C(C(=O)c3cc4ccccc4o3)=C(O)C(=O)N2c2cc(C)on2)c1 (stereo unspecified),99.8,100.4,0,0,0
[O-][n+]1cccc2c(Br)cc(Br)c(O)c21,0,0,310,0,0
C=C1c2cccc(O)c2C(=O)C2C(=O)[C@]3(O)C(=O)C(C(N)=O)C(=O)C(N(C)C)C3C(O)C12 (stereo partly specified),100,0,-,-,-
COc1ccc(-c2csc3ncnc(N4CCN(S(=O)(=O)c5cccc(Br)c5)CC4)c23)cc1,0,0,0,0,0
